Results from PubChem BioAssay AID1159580 (chemical genetic matrix, 2015).
Values joined by “and” are separate entries in the source; they are usually repeats but may differ in a detail not shown here. Equal values may be shown once. Among all 5,500 compounds or so, about 2,000 (36%) were called active. Roughly 18% stayed inconclusive and do not appear here. No stated cut-off is given here; in the data, active means normalized growth mostly below about 0.91 (no sharp cut-off); inconclusive means no clear call, values can overlap the other calls; inactive means mostly above about 0.92. The list shows a part of the results.

Experiment: chemical genetic growth profiling, strain panel (AID 1159580);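 further: tested at 20 µM; growth read once vehicle control cultures reached saturation at 30 °C; 1 = growth at the plate median or of vehicle wells; lower values mean less growth of the strain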
Details: growth OD
[1] = S. cerevisiae deletion strains, locus YAL013W, strain DEP1, hits give low values
[2] = S. cerevisiae deletion strains, locus YNL153C, strain GIM3, hits give low values
[3] = S. cerevisiae deletion strains, locus YNL322C, strain KRE1, hits give low values
[4] = S. cerevisiae deletion strains, locus YPL055C, strain LGE1, hits give low values

Measured: normalized growth

N[C@@H](Cc1cc(I)c(Oc2cc(I)c(O)c(I)c2)c(I)c1)C(=O)O
inactive: [1] 1.05 | S. cerevisiae deletion strains, locus YBR021W, strain FUR4, hits give low values 1.07 | S. cerevisiae deletion strains, locus YBR229C, strain ROT2, hits give low values 1.02 | S. cerevisiae deletion strains, locus YDL035C, strain GPR1, hits give low values 1.04 | S. cerevisiae deletion strains, locus YDL074C, strain BRE1, hits give low values 1.04 | S. cerevisiae deletion strains, locus YDL101C, strain DUN1, hits give low values 1.04 | S. cerevisiae deletion strains, locus YDL134C, strain PPH21, hits give low values 1.03 | S. cerevisiae deletion strains, locus YDL185W, strain tfp1, hits give low values 1.03 | S. cerevisiae deletion strains, locus YDR101C, strain arx1, hits give low values 1.04 | S. cerevisiae deletion strains, locus YDR150W, strain NUM1, hits give low values 1.06 | S. cerevisiae deletion strains, locus YDR162C, strain NBP2, hits give low values 1.03 | S. cerevisiae deletion strains, locus YDR318W, strain mcm21, hits give low values 1 | S. cerevisiae deletion strains, locus YDR502C, strain sam2, hits give low values 1.05 | S. cerevisiae deletion strains, locus YEL061C, strain CIN8, hits give low values 1.05 | S. cerevisiae deletion strains, locus YER110C, hits give low values 1.1 | S. cerevisiae deletion strains, locus YER155C, strain BEM2, hits give low values 1.06 | S. cerevisiae deletion strains, locus YER167W, strain BCK2, hits give low values 1.01 | S. cerevisiae deletion strains, locus YGL078C, strain dbp3, hits give low values 1.01 | S. cerevisiae deletion strains, locus YGL086W, strain mad1, hits give low values 1 | S. cerevisiae deletion strains, locus YGL248W, strain PDE1, hits give low values 1.02 | S. cerevisiae deletion strains, locus YGR078C, strain PAC10, hits give low values 1.03 | S. cerevisiae deletion strains, locus YGR135W, strain pre9, hits give low values 1.04 | S. cerevisiae deletion strains, locus YGR229C, strain SMI1, hits give low values 1.03 | S. cerevisiae deletion strains, locus YGR252W, strain gcn5, hits give low values 1.17 | S. cerevisiae deletion strains, locus YHR030C, strain SLT2, hits give low values 1.02 | S. cerevisiae deletion strains, locus YHR079C, strain IRE1, hits give low values 1.05 | S. cerevisiae deletion strains, locus YHR094C, strain hxt1, hits give low values 1.04 | S. cerevisiae deletion strains, locus YHR129C, strain ARP1, hits give low values 1.04 | S. cerevisiae deletion strains, locus YIL066C, strain RNR3, hits give low values 1.01 | S. cerevisiae deletion strains, locus YIL073C, strain SPO22, hits give low values 1.07 | S. cerevisiae deletion strains, locus YIL125W, strain kgd1, hits give low values 1.04 | S. cerevisiae deletion strains, locus YJL095W, strain BCK1, hits give low values 0.994 and 1.02 | S. cerevisiae deletion strains, locus YJL134W, strain LCB3, hits give low values 1.03 | S. cerevisiae deletion strains, locus YJL187C, strain SWE1 (second series), hits give low values 1.02 | S. cerevisiae deletion strains, locus YJR043C, strain POL32, hits give low values 1.04 | S. cerevisiae deletion strains, locus YJR066W, strain TOR1, hits give low values 0.978 | S. cerevisiae deletion strains, locus YJR075W, strain HOC1, hits give low values 1.05 | S. cerevisiae deletion strains, locus YKL009W, strain mrt4, hits give low values 0.928 | S. cerevisiae deletion strains, locus YKL068W, hits give low values 0.963 | S. cerevisiae deletion strains, locus YKL085W, strain MDH1 (second series), hits give low values 0.995 | S. cerevisiae deletion strains, locus YKL085W, strain MDH1, hits give low values 0.995 | S. cerevisiae deletion strains, locus YKL190W, strain CNB1, hits give low values 1.04 | S. cerevisiae deletion strains, locus YKR001C, strain vps1, hits give low values 0.953 | S. cerevisiae deletion strains, locus YLR039C, strain RIC1, hits give low values 1.04 | S. cerevisiae deletion strains, locus YLR058C, strain SHM2, hits give low values 1.03 | S. cerevisiae deletion strains, locus YLR113W, strain HOG1, hits give low values 1.01 | S. cerevisiae deletion strains, locus YLR262C, strain YPT6, hits give low values 1.06 | S. cerevisiae deletion strains, locus YLR268W, strain sec22, hits give low values 1.05 | S. cerevisiae deletion strains, locus YLR342W, strain FKS1 (second series), hits give low values 0.998 | S. cerevisiae deletion strains, locus YLR418C, strain cdc73, hits give low values 0.998 | S. cerevisiae deletion strains, locus YML016C, strain PPZ1, hits give low values 1.02 | S. cerevisiae deletion strains, locus YML032C, strain rad52, hits give low values 1.03 | S. cerevisiae deletion strains, locus YML124C, strain tub3, hits give low values 1.06 | S. cerevisiae deletion strains, locus YMR263W, strain SAP30, hits give low values 1.06 | S. cerevisiae deletion strains, locus YMR307W, strain GAS1, hits give low values 1.05 | S. cerevisiae deletion strains, locus YNL067W, strain RPL9B, hits give low values 1.02 | S. cerevisiae deletion strains, locus YNL128W, strain TEP1, hits give low values 1.05 | [2] 1.02 | S. cerevisiae deletion strains, locus YNL183C, strain NPR1, hits give low values 0.945 | S. cerevisiae deletion strains, locus YNL233W, strain BNI4, hits give low values 1.03 | S. cerevisiae deletion strains, locus YNL250W, strain rad50, hits give low values 1.04 | S. cerevisiae deletion strains, locus YNL271C, strain bni1, hits give low values 1 | S. cerevisiae deletion strains, locus YNL298W, strain CLA4, hits give low values 1.03 | [3] 1.05 | S. cerevisiae deletion strains, locus YOL006C, strain TOP1, hits give low values 1.02 | S. cerevisiae deletion strains, locus YOL012C, strain htz1 1.11 | S. cerevisiae deletion strains, locus YOR061W, strain CKA2, hits give low values 1.03 | S. cerevisiae deletion strains, locus YOR069W, strain VPS5, hits give low values 1.03 | S. cerevisiae deletion strains, locus YOR184W, strain ser1, hits give low values 1.01 | S. cerevisiae deletion strains, locus YOR231W, strain MKK1, hits give low values 1.02 | [4] 1.03 | S. cerevisiae deletion strains, locus YPL241C, strain CIN2, hits give low values 1.05 | S. cerevisiae deletion strains, locus YPL256C, strain CLN2, hits give low values 1.06 | S. cerevisiae deletion strains, locus YPR119W, strain clb2, hits give low values 1.06 | S. cerevisiae deletion strains, strain wtn01, hits give low values 1.02 | S. cerevisiae strains, strain wild type, hits give low values 1.04
active: S. cerevisiae deletion strains, locus YCL029C, strain bik1, hits give low values 1.22 [resistant] | S. cerevisiae deletion strains, locus YDL192W, strain arf1, hits give low values 1.12 [resistant] | S. cerevisiae deletion strains, locus YDR388W, hits give low values 1.09 [resistant] | S. cerevisiae deletion strains, locus YHR079C, strain IRE1 (second series), hits give low values 1.27 [resistant] | S. cerevisiae deletion strains, locus YHR200W, strain rpn10, hits give low values 1.19 [resistant] | S. cerevisiae deletion strains, locus YIR030C, strain dcg1, hits give low values 1.13 [resistant] | S. cerevisiae deletion strains, locus YJL168C, strain set2, hits give low values 1.1 [resistant] | S. cerevisiae deletion strains, locus YLR102C, strain apc9, hits give low values 1.09 [resistant] | S. cerevisiae deletion strains, locus YLR330W, strain CHS5, hits give low values 1.13 [resistant] | S. cerevisiae deletion strains, locus YLR371W, strain rom2, hits give low values 1.2 [resistant] | S. cerevisiae deletion strains, locus YMR078C, strain ctf18, hits give low values 1.16 [resistant] | S. cerevisiae deletion strains, locus YMR223W, strain ubp8, hits give low values 1.25 [resistant] | S. cerevisiae deletion strains, locus YNL307C, strain MCK1, hits give low values 0.851 | S. cerevisiae deletion strains, locus YNR052C, strain pop2, hits give low values 1.24 [resistant] | S. cerevisiae deletion strains, locus YOL147C, strain pex11, hits give low values 1.08 [resistant] | S. cerevisiae deletion strains, locus YOR144C, strain elg1, hits give low values 1.2 [resistant] | S. cerevisiae deletion strains, locus YOR316C, strain cot1, hits give low values 1.22 [resistant] | S. cerevisiae deletion strains, locus YPR141C, strain kar3, hits give low values 1.23 [resistant] | S. cerevisiae deletion strains, locus YPR163C, strain tif3, hits give low values 1.14 [resistant] | S. cerevisiae deletion strains, locus YPR167C, strain met16, hits give low values 1.17 [resistant]

N[C@@H](Cc1ccc(F)cc1)C(=O)O
inactive: [1] 1.01 | S. cerevisiae deletion strains, locus YAL040C, strain CLN3, hits give low values 0.992 | S. cerevisiae deletion strains, locus YCL061C, strain MRC1 (second series), hits give low values 0.995 | S. cerevisiae deletion strains, locus YDR363W, strain ESC2, hits give low values 1.01 | S. cerevisiae deletion strains, locus YER002W, strain NOP16, hits give low values 0.99 | [2] 0.995 | S. cerevisiae deletion strains, locus YNL175C, strain NOP13, hits give low values 0.978 | S. cerevisiae deletion strains, locus YNL197C, strain WHI3, hits give low values 0.995 | S. cerevisiae deletion strains, locus YNL224C, strain SQS1, hits give low values 0.967 | [3] 1 | S. cerevisiae deletion strains, locus YOR083W, strain WHI5 (second series), hits give low values 0.988 | [4] 0.99
